# Mtb FBA inh – Mtb FBA enzyme inhibitors, primary screen, biochemical, fluorescence, strain H37Rv; Fructose-bisphosphate aldolase (Mycobacterium tuberculosis (strain ATCC 25618 / H37Rv)), …; purified M. tuberculosis FBA, fluorescence read-out; inhibition, % at 1 µM; 360,000 compounds, 2.3% hits; in the data active means inhibition above about 27%;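 further: 0% = vehicle and 100% = reference inhibitor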
# CCHFV vOTU inh – CCHFV vOTU protease inhibitors, primary screen, biochemical, Pep-AMC substrate, fluorescence; inhibition, % at 11.5 µM; 370,000 compounds, 0.55% hits; Crimean-Congo hemorrhagic fever virus L polyprotein viral ovarian tumor (vOTU) protease …; AID 651958, 2012; further: 0% = vehicle wells with enzyme and 100% = no enzyme wells
# RecA splice inh – Mtb RecA intein splicing inhibitors, primary screen, biochemical, fluorescence, HTS. Protein RecA (Mycobacterium tuberculosis (strain ATCC 25618 / H37Rv)), P9WHJ3. cell-free RecA intein splicing. inhibition, % (no concentration beside the values). 290,000 compounds, 0.75% hits; in the data active means inhibition above about 30%;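 further: 0% = vehicle wells and 100% = reference inhibitor control wells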
# Target sequence (P9WHJ3 whole entry, looked up, canonical isoform): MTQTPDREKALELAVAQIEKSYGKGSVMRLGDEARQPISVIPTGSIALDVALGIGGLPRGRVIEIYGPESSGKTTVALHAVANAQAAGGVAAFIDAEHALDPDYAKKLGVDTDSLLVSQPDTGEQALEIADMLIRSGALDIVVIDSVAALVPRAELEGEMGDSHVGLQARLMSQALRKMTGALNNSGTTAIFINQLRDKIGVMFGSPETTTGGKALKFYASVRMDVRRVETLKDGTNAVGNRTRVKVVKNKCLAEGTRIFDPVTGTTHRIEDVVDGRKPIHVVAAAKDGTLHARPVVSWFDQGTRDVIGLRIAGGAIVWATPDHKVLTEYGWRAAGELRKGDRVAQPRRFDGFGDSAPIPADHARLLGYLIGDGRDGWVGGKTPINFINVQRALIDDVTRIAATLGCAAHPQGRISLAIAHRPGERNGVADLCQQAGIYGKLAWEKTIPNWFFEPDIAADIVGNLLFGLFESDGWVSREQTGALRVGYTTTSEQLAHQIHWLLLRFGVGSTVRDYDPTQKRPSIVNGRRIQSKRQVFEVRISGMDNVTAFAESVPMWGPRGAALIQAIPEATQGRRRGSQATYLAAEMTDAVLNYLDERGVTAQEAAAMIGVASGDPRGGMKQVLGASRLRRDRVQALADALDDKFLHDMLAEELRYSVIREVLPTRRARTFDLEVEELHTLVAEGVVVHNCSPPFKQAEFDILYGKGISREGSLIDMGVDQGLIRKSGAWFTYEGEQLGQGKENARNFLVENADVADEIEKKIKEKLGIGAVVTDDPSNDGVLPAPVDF
# Mtb betalactam – beta-lactam sensitization of Mtb H37Rv, H37Rv; M. tuberculosis H37Rv growth with meropenem, percent inhibition; inhibition, % at 25 µM; 330,000 compounds, 0.27% hits; AID 434955, 2010; call rule not given here;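 further: growth measured after seven days incubation then overnight dye step; 0% = bacteria only wells and 100% = bacteria with antibiotic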
# GDH-TPI counter – GDH-TPI coupling enzyme inhibitors, primary screen, artefact control for M. tuberculosis FBA inhibitor project, biochemical, absorbance, full deck; GDH-TPI coupled enzyme counterscreen, NADH absorbance; inhibition, % at 4.8 µM; 360,000 compounds, 1.2% hits; AID 588335, 2011;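 further: 0% = DMSO wells and 100% = wells lacking the enzyme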
# * hit, by the source's call; i = inactive; ? = inconclusive; / = not tested or not shown; + = active, no number. Rows were chosen to be rich in hits. Some 4.2% of all compounds tested hit in one or more screens of this group. Unless noted, no stated cut-off is given here; in the data, active means inhibition above about 30%; inactive means the rest.
SMILES,Mtb FBA inh,CCHFV vOTU inh,RecA splice inh,Mtb betalactam,GDH-TPI counter
CC(CCN1CCC(C(O)(c2ccccc2)c2ccccc2)CC1)Oc1ccc(F)cc1 (configuration not stated),/,4,/,/,/
CC(=O)c1ccc(Nc2c3c(nc4ccccc24)CCCC3)cc1,3,-3,-11,33,37*
Oc1ccc(/C=N/NC(=S)NC2CC3CCC2C3)cc1 (configuration not stated),-1,-1,2,84,61*
CCOc1cccc(-c2c(C(=O)N/N=C/c3sccc3C)nnn2-c2nonc2N)c1,-1,21,0,4,32*
COc1ccc2c(COC(=O)CNS(=O)(=O)c3ccccc3)cc(=O)oc2c1,119*,-57,/,-6,14
COc1ccc(-c2ccnc3nc(-n4cccc4)nn23)cc1,6,-19,/,7,11
O=C(N/N=C/c1ccc2ncccc2c1)c1cc(-c2cccs2)nc2ccccc12,14,-15,-18,61,39*
Cc1ccnc(N2C(=O)c3cccc4c([N+](=O)[O-])ccc(c34)C2=O)c1,5,9,-90,101,33*
Nc1nonc1-c1nc2ccccc2n1CC(=O)N/N=C/c1ccc(-c2ccccc2C(=O)O)o1,2,10,0,-2,42*
CC[C@@H]1C(c2ccc(F)cc2)=NN(c2ccccc2)[C@H]1C(=O)N1CCOC1=O,3,7,/,/,15
C=CCNC(=O)c1cn(CC)c2cc(N3CCN(C(=O)c4ccco4)CC3)c(F)cc2c1=O,97*,-35,-2,86,20
COc1ccc(NS(=O)(=O)c2cccc(C(=O)NN=Cc3cc(Br)c(O)c(Br)c3)c2)cc1,0,18,/,3,41*
Cc1ccccc1-n1c(SCC(=O)N2CCCC2)nnc1-c1ccccn1,3,0,1,-1,4
CC1Cc2cc(/C=C3/SC(=S)NC3=O)ccc2O1 (configuration not stated),-8,1,1,10,37*
Cc1cccc(NC(=O)CCC2CCN(C(=O)C3CC=CCC3)CC2)c1 (configuration not stated),-2,1,-5,-6,3
Cc1ccc(/C=N\Nc2nc3ccc(Cl)cc3[nH]2)o1,-1,12,0,92,45*
COc1ccc(CN2C(=O)CN(S(C)(=O)=O)CC2(C)c2nnnn2C2CCCCC2)cc1 (configuration not stated),/,-4,/,/,/
Cc1cccc(NC(=O)Nc2nc3ncccn3c2-c2ccccc2)c1,/,-31,/,/,/
Cc1cc2c(C)cc(=O)oc2c2c1NCCC2,+,-311,i,1,2
Cc1cccc(CN2CCN(CCCc3ccccc3)CC2)c1,/,/,-2,-2,/
O=C(N/N=C/c1c(O)ccc2ccccc12)c1cccnc1,-6,-2,-10,6,6
Cc1cc(C(=O)N/N=C/c2ccc[nH]2)no1,-3,15,1,-1,31*
COC(=O)C1CN(CCO)CCS(=O)(=O)N1Cc1cn(Cc2ccc(C)cc2)nn1 (configuration not stated),/,-2,/,/,/
CCc1ccc(CCNC(=O)OC2CCC23CCC(c2ccccc2)CC3)cc1 (configuration not stated),/,14,/,/,/
CCN(CC)C(=O)CSc1nnc(-c2cccs2)o1,/,-6,/,/,/
SMILES,Mtb FBA inh,CCHFV vOTU inh,RecA splice inh,Mtb betalactam,GDH-TPI counter
CCN(CCCNC(=O)c1c(C)cc(=O)oc1C)c1ccccc1,1,3,/,/,36*
CCOC(=O)C(=CNc1ccc(C(F)(F)F)cc1Cl)C(=O)OCC,1,-9,5,?,36*
Cc1ccc(OCCn2c(C)c(/C=N/n3cnnc3)c3ccccc32)cc1,2,24,-1,2,31*
Cc1cc(/C=C2\C(=O)NN(c3ccccc3)C2=O)c(C)n1-c1ccccc1O,-3,-12,-1,-2,34*
COc1ccc(-c2cc(C(=O)N3CCCC3)c3ccccc3n2)cc1,148*,-152,-1,1,14
CCCCc1cc(=O)oc2c(CN3CCCC3)c(O)ccc12,+,-308,-52,-6,4
COC[C@H]1O[C@]2(c3ccccc3)CO[C@H]1[C@@H](/C=C/c1ccccc1)C2,/,18,/,/,/
CCOc1ccc(Br)cc1S(=O)(=O)Nc1ccc(C(=O)Nc2ccccc2OC)cc1,0,7,-1,-4,3
CCOC(=O)c1nn(-c2ccc(OC)cc2)c(=O)c2c(N)scc12,1,17,47*,15,8
Cc1cc(C(=O)CS(=O)(=O)c2ccc(Cl)cc2)cc(C)c1O,-4,3,8,-2,12
O=C(CCCC(=O)Nc1cccc(Br)c1)N/N=C/c1cc([N+](=O)[O-])ccc1O,-7,-3,6,15,15
COc1ccc(CN2C(=O)N3Cc4ccc(C)cc4C3CS2(=O)=O)cc1 (configuration not stated),/,10,/,/,/
COC(=O)[C@]12C[C@H](CC(=O)NCCC(C)C)C(=O)N(Cc3ccco3)C1=C[C@H](C(C)(C)C)O[C@@H]2C,/,18,/,/,/
O=C(NN=Cc1ccc(O)cc1)C(=O)NN=Cc1ccc(O)cc1,-7,13,/,/,68*
O=C(COc1ccc(/C=N/NC(=O)c2ccccc2O)cc1)Nc1ccc([N+](=O)[O-])cc1,0,1,1,11,38*
CCOC(=O)C1CCN(C(=O)c2cccs2)CC1,-3,-10,1,-4,10
COc1ccc(NC(=O)C2CC(=O)N/C(=N/N=C/c3ccco3)S2)cc1 (configuration not stated),-2,24,1,-2,45*
COc1cc(/C=N/Nc2nc(Nc3ccccc3)nc(-n3nc(C)cc3C)n2)cc(OC)c1OC,1,6,5,-2,8
O=C1NC(=Nc2ccccc2Cl)S/C1=C\c1ccc(C(=O)O)cc1,-2,-1,2,0,41*
O=c1c2c([nH]c3ccccc13)CCCCC2,-1,15,-2,-6,6
COc1ccc(/C=C(/NC(=O)c2ccccc2)c2nc3ccccc3[nH]2)cc1OC,0,24,4,-6,42*
CC(C)N(Cc1c(O)ccc2c(=O)c(-c3ccc(Cl)cc3)coc12)C(C)C,7,-3,5,5,6
CC(c1nnnn1C(C)(C)C)N(Cc1cccnc1)Cc1ccccc1Cl (configuration not stated),0,18,3,3,-1
Cn1c(SCC2CCCCC2)nnc1-c1ccco1,/,1,/,/,/
Cc1ccc(S(=O)(=O)N2[C@@H](c3ccccc3)C(C(=O)O)=CC[C@H]2c2ccc(Cl)c(Cl)c2)cc1,-2,14,/,3,-1
SMILES,Mtb FBA inh,CCHFV vOTU inh,RecA splice inh,Mtb betalactam,GDH-TPI counter
O=C(N[C@@H](Cc1cccnc1)C(=O)N1CCC[C@H]1C(=O)NCCc1ccccc1Cl)c1ccc(Cl)cc1Cl,/,-2,/,/,/
COc1ccc(/C=N/NC(=O)c2nc(-c3ccccc3)n(-c3ccccc3)n2)cc1OC,2,18,18,4,37*
COc1ccc2cc(-c3cccc4[nH]cc(C)c34)ccc2c1,/,2,/,/,/
O=C(CCN1C(=O)C2C3C=CC(C3)C2C1=O)NC1CCCCC1 (configuration not stated),8,11,1,1,10
FC(F)(F)c1cc(-c2ccc(Cl)cc2)nc2ncnn12,142*,-11,0,-2,18
CCCC(O)(c1ccc(OC)cc1)C(CN1CCOCC1)c1ccc(Cl)cc1 (configuration not stated),16,6,11,36,2
